KB-3-1 cytotox: KB-3-1 parental cell cytotoxicity; Potency, µM (doses to about 46.1 µM), hits mostly cytotoxic; KB-3-1 viability, CellTiter-Glo ATP luminescence, 72 h; AID 1347075; hit rate 1.4% among 400,000; note: % is set by controls: 0 for no effect and ±100 for the full control effect; nearly all actives have a fitted effect of over 60% in size
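Cytotoxicity in the drug-sensitive parental line KB-3-1 was scored as loss of CellTiter-Glo luminescence following 72 h incubation with compound. Values come from curve fitting of normalized concentration-response data.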
ATXN2 expr inh: reduces ATXN2 reporter expression in HEK-293 cells; HEK-293 ATXN2-luciferase reporter, luminescence, 24 h; Potency, µM (doses to about 57 µM), inactives show top-dose activity change, negative = inhibition, usual class: inhibitors; hit rate 0.72% among 360,000; AID 1745845; note: % is set by controls: 0 for no effect and ±100 for the full control effect; nearly all actives have a fitted effect of over 55% in size
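qHTS (up to 57 uM final) was run with 24 h compound exposure of reporter cells at 37 °C. Each well was multiplexed: SteadyGlo luminescence measured ATXN2-luciferase expression after a fluorogenic Gly-Phe-AFC viability readout (25 uM final).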
KB-V1 MDR tox: KB-V1 MDR subline cytotoxicity; KB-V1 MDR cells viability, CellTiter-Glo, 72 h; Potency, µM (top dose mostly 46.1 µM), actives largely listed as cytotoxic; hit rate 3.4% among 400,000; note: % is set by controls: 0 for no effect and ±100 for the full control effect; nearly all actives have a fitted effect of over 60% in size
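Readout: CellTiter-Glo luminescence, 10 min after addition. Cells: KB-V1 MDR subline, 72 h at 37 degrees C with compound. Analysis: corrected, normalized data fitted to concentration-effect curves.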
TGFb inhibitor: TGF-b pathway inhibition | HepG2 CAGA-GFP TGF-b/SMAD3 reporter, GFP fluorescence, 18 h; TGF-beta stimulated, 500 pg/mL final | hit rate 1.2% among 410,000 | Potency, µM (series often up to 46.1 µM), for the others: at the top dose activity, negative = inhibition, actives largely listed as inhibitors | AID 588855; note: % is set by controls: 0 for no effect and ±100 for the full control effect; nearly all actives have a fitted effect of over 65% in size
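Per well, imaged GFP fluorescence of HEPG2 CAGA-GFP cells gives the signal; cells get compound, then TGF-beta (500 pg/mL final), 18 h at 37 degrees C; %Activity versus -TGF-beta and +DMSO controls.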
S2 tox: viability counter-screen for ATXN expression inhibitors; S2 cells (HEK-293 line with an ATXN2-luciferase reporter) viability, CellTiter-Fluor protease fluorescence, 24 h; Potency, µM (titrated, usually from 56.7 µM), actives largely listed as cytotoxic; hit rate 0.49% among 400,000; note: nearly all actives have a fitted effect of over 40% in size
HepG2 tox: counter-screen for TGF-b inhibitors: cytotoxicity in HepG2 cells | HepG2 CAGA-GFP viability, ATP luminescence, 18 h | Potency, µM (top dose mostly 46.1 µM), without a hit: at the highest dose activity change, negative = cytotoxicity, actives largely listed as cytotoxic | hit rate 0.76% among 410,000
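CellTiter-Glo luminescence gave cytotoxicity after 18 hours at 37 degrees C. The cells were HepG2 CAGA-GFP in 1% FBS DMEM, stimulated with 500 pg/mL TGF-beta after compound addition. %Activity was normalised to no-cell wells (complete cell-killing) and DMSO (no toxicity), and curves were fitted and classified.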
* = called active by the depositor; i = inactive; ? = inconclusive; . = not tested or not shown; ! = not active in a repeat. Sampled rows, rich in hits. Any-hit rate of the full collection: about 5.9%. Calls come from the whole dose curve; as a rule, active = well fitted curve in the direction sought with a large enough effect; inconclusive = small, poorly fitted or top-dose-only effect, or another doubt; inactive = no such curve, though single readings can be large; an effect the other way counts as inactive or inconclusive. Potency is the fitted concentration of half-maximal effect.

SMILES	KB-3-1 cytotox	ATXN2 expr inh	KB-V1 MDR tox	TGFb inhibitor	S2 tox	HepG2 tox
O=C(Cc1cccs1)Nc1nc(-c2ccccc2)cs1	?	17.5%	16.4µM*	0.9%	i	-32.7%
COc1ccc(-c2oc3ncn4nc(COc5ccccc5)nc4c3c2-c2ccc(OC)cc2)cc1	i	-10.5%	i	1.3%	i	-4.7%
O=C(CSc1nnc(Cn2c(=O)sc3ccccc32)n1CCc1ccccc1)N1CCOCC1	i	2.7%	18.4µM*	8.4%	i	-7.5%
Brc1ccc(CSc2nnc(-c3ccccn3)n2Cc2ccco2)cc1	i	-16.4%	7.31µM*	?	i	-20.4%
COc1ccc(OC)c(N(CC(=O)NCCSc2ccccc2)S(C)(=O)=O)c1	i	2.4%	23.1µM*	0.0%	i	-16.9%
CCN(Cc1ccccc1)C(=O)Cn1c(=O)n(-c2ccccc2)c(=O)c2c1c1cc(C)ccc1n2C	i	6.5%	i	-0.7%	?	5.9%
COc1cc(/C=C/c2nnc3c4ccccc4ncn23)cc(OC)c1OC	i	9.5%	i	-5.1%	i	1.1%
CS(=O)(=O)N(CC(=O)NCCSCc1c(F)cccc1Cl)c1ccc2c(c1)OCO2	i	1.5%	?	0.0%	i	-4.7%
Cc1ccc(S(=O)(=O)Nc2ccccc2CNc2cccc(C)n2)cc1	i	5.0%	5.8µM*	0.0%	i	-21.5%
O=C(N/N=C/c1c[nH]c2ccccc12)C1COc2ccccc2O1 (stereo not drawn)	5.8µM*	-2.6%	2.59µM*	?	?	1.6%
c1ccc2c(c1)c1ccccc1n1c(-c3ccc4c(c3)OCO4)nnc21	?	?	20.6µM*	-2.4%	i	1.3%
CC(=O)Nc1ccc(S(=O)(=O)NCCOc2ccc(Cl)cc2C)cc1	8.2µM*	-19.9%	i	-14.2%	i	-12.3%
O=C(NC1CC(=O)N(c2ccc3c(c2)OCCO3)C1)c1c(F)cccc1Cl (stereo not drawn)	.	.	.	-1.3%	.	1.0%
Cc1ccc(N/N=C(/Sc2nnnn2-c2ccccc2)C(=O)c2ccccc2)cc1	i	-8.8%	20.6µM*	?	i	7.2%
Cc1ccc(-c2cc3nc(C)cc(NCc4ccco4)n3n2)cc1	i	67.7%	14.6µM*	3.1%	i	-4.8%
CC(C)(C)c1cc(NC(=O)CCSc2nnc3ccccn23)cc(C(C)(C)C)c1	i	?	3.66µM*	12.7%	i	-8.6%
O=C(CN(Cc1ccccc1)S(=O)(=O)c1cccc(C(F)(F)F)c1)NC1CCCCC1	i	4.9%	3.66µM*	1.6%	i	2.6%
CCOc1ccc(C(=O)Nc2ccccc2N2CCOCC2)cc1	i	-34.7%	i	9.4%	i	-4.9%
O=C(NC(c1ccc(F)cc1)c1ccc2ccccc2n1)C1CCN(CCOc2ccc(F)cc2)CC1 (stereo not drawn)	?	28.2µM*	18.4µM*	11.2µM*	15.8µM*	15.8µM*
C/C(Cl)=C\Cn1c(O)c(N=NC(N)=S)c2ccccc21	?	23.8µM*	9.2µM*	?	.	-29.1%
COC(=O)C(CCSC)NS(=O)(=O)c1ccccc1Br (stereo not drawn)	.	.	.	-6.6%	.	-6.1%
O=C(COc1ccc(Cl)cc1Cl)N1CCCCCC1	i	22.4%	20.6µM*	-0.4%	i	-15.2%
CCC(C)NC(=O)CCCc1nnc2n(CC(C)C)c(=O)c3sccc3n12 (stereo not drawn)	.	.	.	3.7%	.	-11.1%
Cc1cccc(N2CCN(C(=O)c3cnn(-c4cccc(Cl)c4C)c3C3CCNCC3)CC2)c1C	.	.	.	17.8µM*	.	-94.2%
C=C(C)C(=O)Oc1ccc(N=Nc2ccc(C)cc2)ccc1=O	i	?	?	?	31.6µM*	-32.2%
SMILES	KB-3-1 cytotox	ATXN2 expr inh	KB-V1 MDR tox	TGFb inhibitor	S2 tox	HepG2 tox
Clc1ccc(N2CCN(c3ncnc4c3nc3n4CCCC3)CC2)cc1	.	.	.	-3.3%	.	-14.8%
Cn1c(/C(C#N)=C/C2CC=CCC2)nc2ccccc21 (stereo not drawn)	i	4.3%	i	0.7%	i	-38.4%
O=C(NCC1(N2CCOCC2)CCCCCC1)c1cnn(-c2nccc(-c3ccco3)n2)c1C1CC1	.	.	.	.	i	.
CCCCCCCCCCCCCCCC[n+]1cccc(C(=O)N(CC)CC)c1	13µM*!	31.6µM*!	i	?	31.6µM*	12.6µM*!
CC(C)Nc1nc(NCc2ccccc2)c2sccc2n1	?	?	?	?	?	-21.0%
Cc1ccc(NC(=O)/C(C#N)=C(\N)C(Cl)(Cl)Cl)nc1	18.4µM*	-15.0%	?	?	?	-37.6%
CCc1cccc(NC(=S)N2CCC(c3ccccc3)C2)c1 (stereo not drawn)	i	-7.4%	i	-27.0%	i	15.8µM*
O=c1[nH]cnc2c1sc1nc(C(F)F)cc(-c3ccccc3)c12	?	9.1%	11.6µM*	0.0%	i	-18.1%
CC(=O)Nc1cccc(-c2ccnc3c2CC(C)(C(=O)Nc2ccc(Cl)cc2)O3)c1 (stereo not drawn)	2.31µM*	?	?	-1.1%	?	-5.8%
CC(=O)c1cccc(Nc2cc(C)nc3c(C)cc(C)cc23)c1	i	?	16.4µM*	?	?	-44.1%
O=C(Nc1ccc(N2CCN(C(=O)c3ccco3)CC2)cc1)c1ccc2c(c1)OCO2	5.8µM*	?	i	-4.8%	i	6.8%
CCOC(=O)c1[nH]c(C)c(/C(O)=C2\C(=O)C(=O)N(CCN3CCOCC3)C2c2cccs2)c1C (stereo not drawn)	20µM*	.	?	2.0%	.	-16.2%
CCOc1ccc(NC(=O)COc2cccc3cccnc23)cc1S(=O)(=O)N1CCCC1	?	.	20.6µM*	5.8%	i	-16.5%
COc1cccc(Nc2nc(C(N)COCc3ccccc3)cs2)n1 (stereo not drawn)	i	-21.8%	i	?	i	11.2µM*
C/C(=N\NC(=O)CSc1nc(C)cc(C)n1)c1cccs1	i	11.7%	i	-7.1%	i	-2.8%
CCC1=Nc2cc(C(=O)NC3CCCC3)ccc2Sc2ccc(Cl)cc21	5.8µM*	-12.8%	2.91µM*	?	?	-38.6%
CCc1ccc(NS(=O)(=O)c2ccc3[nH]cc(C(=O)NCCCOC(C)C)c(=O)c3c2)cc1	i	13.6%	i	16.4%	i	-3.7%

Screening data deposited in PubChem BioAssay by National Center for Advancing Translational Sciences (NCATS).
